# Measurements taken from ChEMBL document CHEMBL1201862, “PubChem BioAssay data set” (2004).
# Entries with a potency or affinity are not part of this list.
# Test: M. tuberculosis growth inhibition, dose response, 7H9 media, purified and synthesized compounds, set 5 (AID 504903); call rule not given here
# Type: functional
row,SMILES,IC90
1,O=C(CSc1ccccn1)NC1CCCCC1,> 100 µM (active)
2,Cc1[nH]c2ccccc2c1C(=O)COC(=O)c1ccc([N+](=O)[O-])s1,> 50.5 µM (active)
3,CCCc1cc(C(N)=S)ccn1,> 100 µM (active)
4,CNC(=O)CSc1nc2ccccc2c(=O)[nH]1,> 100 µM (active)
